# In PubChem BioAssay:
# “And” between values parts separate entries of the source, which are not always exact repeats. Equal values may be shown once. The source made the active and inactive calls.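 The calls were made as follows, unless noted: active = mean z-score across replicates of 1.96 or higher in either the MELAS or the Rieske mutant cell line; inactive = the rest.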
# Tests used:
# [1] = P. berghei load reduction in hepatocytes – cell-based, HepG2, luciferase luminescence, HepG2 viability, primary screen (AID 624349; in the data active = parasite load remaining mostly below about 12%, no sharp cut-off; inactive = mostly above about 10%;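 also: 100% = mean of DMSO negative control wells on the same plate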); conditions: P. berghei liver stage in HepG2, luciferase luminescence, concentration not given here; parasite load remaining: stronger effect = lower value; viability: measured here: HepG2 viability without parasites
# [2] = Wnt pathway potentiators raising nuclear beta-catenin – imaging, WNT3A-conditioned medium, mouse C2C12, NPC library, primary screen (AID 1117326; in the data active = nuclear beta-catenin stimulation mostly above about 4.2%, no sharp cut-off; inactive = mostly below about 10%); conditions: stronger effect = higher value
# [3] = stimulators of insulin release from INS-1E, primary screen, cell-based, 5 mM glucose, NPC library (AID 1117329;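 active = compound raises insulin release from rat beta cells at 5 mM glucose, no numeric limit stated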); conditions: rat INS-1E insulin secretion, at 10 µM, stronger effect = higher value
# [4] = growth inhibition of GSK3B-pretreated HCT116 cells – cell-based, CellTiter-Glo, 0.2 to 20 µM (AID 1117336;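 active = compounds lowering colon cancer cell viability after pretreatment blocking the GSK3B kinase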); conditions: HCT116 viability after GSK3B inhibitor, at 20 µM, stronger effect = higher value
# [5] = inhibition of endothelial tube formation, primary screen, imaging, VEGF stimulated, CD31 staining, tube area, NPC library (AID 1117340;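 active = compound that reduces growth-factor-driven endothelial tube area in a mixed cell culture, no cutoff stated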); conditions: VEGF-stimulated ADSC/ECFC co-culture, at 10 µM, stronger effect = higher value
# [6] = GLP1 release stimulators, primary, NCI-H716, NPC library (AID 1117341;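 active = compound raises GLP1 secretion from the human gut endocrine cells, with no numeric limit stated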); conditions: NCI-H716 cells, at 10 µM, stronger effect = higher value
# [7] = HCT116 colon cancer cell growth inhibition, primary screen, CellTiter-Glo luminescence, NPC library (AID 1117342;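 active = compounds that lower survival of HCT116 colon cancer cells in the luminescence readout, no numeric limit stated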); conditions: at 20 µM (top of the series)
# [8] = reduced SW480 viability measured with CellTiter-Glo, NPC library, primary (AID 1117343;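 active = compounds that lower viability of the colon cancer cells in the luminescence readout, with no numeric limit stated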); conditions: CellTiter-Glo luminescence; at 20 µM (top of the series) unless noted
# [9] = NPC library primary testing for decreased DLD-1 cell viability via CellTiter-Glo (AID 1117346;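 active = compounds that lower survival of DLD-1 colon cancer cells in the luminescence readout, no cutoff given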); conditions: DLD-1 viability, CellTiter-Glo luminescence; at 20 µM (top of the series)
# [10] = EMT-state selective cytotoxicity in co-culture – imaging, PC-3E GFP, TEM4-18 mCherry, primary screen (AID 1345086;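 active = compounds killing one labelled cell type while sparing the other, by normalised counts and ratio limits, not self-fluorescent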;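 as to all read-outs here: cells exposed to compound for 72 h before imaging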;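 as to red/green cell ratio (normalised): normalised mesenchymal count divided by normalised epithelial count so high means epithelial killing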); conditions: PC-3E GFP / TEM4-18 mCherry co-culture, imaging cell counts, at 1 µM; for red/green cell ratio (normalised): actives lie on both sides, counts scaled to control wells, 1 = unselective
# [11] = viability loss with induced miR-34 in A549 – imaging, A549 dox-inducible miR-34, nuclei and caspase counts, primary screen (AID 1347080;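 active = compounds whose cell count with miR-34 switched on is under 0.7 times the count with it off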); conditions: A549 miR-34 inducible, Hoechst nuclei count, 48 h
# [12] = MELAS cybrid and Rieske KO viability enhancers – cell-based, MELAS cybrids, Rieske KO mouse fibroblasts, CellTiter-Glo, primary screen (AID 1508586); conditions: low glucose;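 also: z relative to plate mean and SD of compound and empty wells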
# [13] = target: NAD(+) hydrolase SARM1 (Homo sapiens) (UniProt Q6SZW1); experiment: blocking NAD cleavage by SARM1 SAM-TIR – cell lysate, NAD-Glo luminescence (AID 1508614;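 active = compound whose remaining NAD level is above about 45 nM, limit read from the data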;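 also: higher remaining NAD means stronger inhibition of SARM1 NADase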); conditions: SAM-TIR HEK293T lysate NADase, at 1 µM, stronger effect = higher value
# Sequence of NAD(+) hydrolase SARM1 (Homo sapiens) (Q6SZW1 whole entry, looked up): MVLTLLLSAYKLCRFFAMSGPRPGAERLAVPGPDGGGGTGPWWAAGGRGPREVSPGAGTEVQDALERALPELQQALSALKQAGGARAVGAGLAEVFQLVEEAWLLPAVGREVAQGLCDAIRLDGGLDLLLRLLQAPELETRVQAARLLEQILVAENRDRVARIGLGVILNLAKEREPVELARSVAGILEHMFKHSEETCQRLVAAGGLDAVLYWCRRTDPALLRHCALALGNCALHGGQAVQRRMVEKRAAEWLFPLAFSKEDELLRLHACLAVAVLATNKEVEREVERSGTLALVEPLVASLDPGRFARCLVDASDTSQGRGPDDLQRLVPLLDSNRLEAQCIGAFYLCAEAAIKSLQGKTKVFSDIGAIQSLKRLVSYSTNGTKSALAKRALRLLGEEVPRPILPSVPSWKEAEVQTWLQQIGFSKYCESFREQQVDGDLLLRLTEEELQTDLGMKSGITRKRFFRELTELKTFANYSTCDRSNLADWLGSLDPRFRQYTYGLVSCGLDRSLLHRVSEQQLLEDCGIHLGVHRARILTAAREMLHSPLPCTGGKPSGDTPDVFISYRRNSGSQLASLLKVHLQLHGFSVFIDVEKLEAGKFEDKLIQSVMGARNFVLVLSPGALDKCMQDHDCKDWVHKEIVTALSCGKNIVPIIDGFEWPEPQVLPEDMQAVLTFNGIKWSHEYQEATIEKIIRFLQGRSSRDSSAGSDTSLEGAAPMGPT
# [14] = compounds altering viability of human ES cells (AID 493140; call rule not given here;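 also: cells exposed to compounds for four days before counting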); conditions: human embryonic stem cell survival screen; stronger effect = higher value
# [15] = measured here: epithelial PC-3E GFP cell survival
# [16] = measured here: mesenchymal TEM4-18 mCherry cell survival
# [17] = stronger effect = lower value, cell number ratio, induced over uninduced
# [18] = measured here: relative caspase fold change +Dox/-Dox
# [19] = measured here: total cells with miR-34 induction, stronger effect = lower value
# [20] = measured here: total cells without miR-34 induction
# [21] = MELAS cybrid survival, CellTiter-Glo 48 h, stronger effect = higher value
# [22] = Rieske KO mouse fibroblast survival, CellTiter-Glo 72 h
smiles,measurement,setting,value
NCCCNCCSP(=O)(O)O,parasite load remaining,[1],26.6% (inactive)
same,viability,[1],110%
same,nuclear beta-catenin stimulation,[2]; at 10 µM,-1.3% (inactive)
same,nuclear beta-catenin stimulation,"[2]; stimulation, at 2 µM",0.9%
same,insulin secretion stimulation,[3],3% (inactive)
same,viability decrease,[4],-4.2% (inactive)
same,tube area decrease,[5],-8.5% (inactive)
same,GLP1 secretion stimulation,[6],-1.2% (inactive)
same,inhibition of viability,[7],2.2% (inactive)
same,viability decrease (inhibition),[8],0.3% (inactive)
same,viability decrease (inhibition),[9],0% (inactive)
same,red/green cell ratio (normalised),[10],1.19 (inactive)
same,normalised cell number,[10]; [15],1.03
same,normalised cell number,[10]; [16],1.23
same,fold change,[11]; [17],1.03 (inactive) and 0.865 (inactive)
same,fold change,[11]; [18],1.84 and 1.27
same,cell count,[11]; [19],10300 and 9430
same,cell count,[11]; [20],10000 and 10900
same,z-score,[12]; [21],0.141 (inactive) and 0.413 (inactive)
same,z-score,[12]; [22],-0.0647 and -0.947
same,remaining NAD,[13],10 nM (inactive)
NC(N)=NC(N)=NCCc1ccccc1,survival,[14],15 (inactive)
same,parasite load remaining,[1],-0.135% (inactive) and 69.8% (inactive) and 0.98% (inactive)
same,viability,[1],41.9% and 91.2% and 89.5%
same,nuclear beta-catenin stimulation,[2]; at 10 µM,0% (inactive)
same,nuclear beta-catenin stimulation,"[2]; stimulation, at 2 µM",1.1%
same,insulin secretion stimulation,[3],-0.2% (inactive)
same,viability decrease,[4],27.4% (inactive)
same,tube area decrease,[5],27.6% (inactive)
same,GLP1 secretion stimulation,[6],-0.4% (inactive)
same,inhibition of viability,[7],9.6% (inactive)
same,viability decrease (inhibition),[8],70.3% (active)
same,viability decrease (inhibition),[9],9.45% (inactive)
same,red/green cell ratio (normalised),[10],0.86 (inactive)
same,normalised cell number,[10]; [15],1.06
same,normalised cell number,[10]; [16],0.91
same,z-score,[12]; [21],-0.896 (inactive) and -0.373 (inactive) and -0.362 (inactive)
same,z-score,[12]; [22],-0.647 and 0.306 and -0.384
same,remaining NAD,[13],10 nM (inactive)
CC(=O)NCCCS(=O)(=O)O,nuclear beta-catenin stimulation,[2]; at 10 µM,-1.9% (inactive)
same,nuclear beta-catenin stimulation,"[2]; stimulation, at 2 µM",-0.8%
same,insulin secretion stimulation,[3],-0.1% (inactive)
same,viability decrease,[4],-7.6% (inactive)
same,tube area decrease,[5],3.7% (inactive)
same,GLP1 secretion stimulation,[6],-1.3% (inactive)
same,inhibition of viability,[7],1.8% (inactive)
same,viability decrease (inhibition),[8],4.2% (inactive)
same,viability decrease (inhibition),[9],-2% (inactive)
same,red/green cell ratio (normalised),[10],0.97 (inactive)
same,normalised cell number,[10]; [15],1
same,normalised cell number,[10]; [16],0.97
same,fold change,[11]; [17],0.904 (inactive)
same,fold change,[11]; [18],0.789
same,cell count,[11]; [19],8720
same,cell count,[11]; [20],9650
same,z-score,[12]; [21],-0.172 (inactive)
same,z-score,[12]; [22],0.0861
same,remaining NAD,[13],10 nM (inactive)
O=C1Cc2cc(CCN3CCN(c4nsc5ccccc45)CC3)c(Cl)cc2N1,nuclear beta-catenin stimulation,[2]; at 10 µM,0.7% (inactive)
same,nuclear beta-catenin stimulation,"[2]; stimulation, at 2 µM",0.6%
same,insulin secretion stimulation,[3],0.65% (inactive)
same,viability decrease,[4],117% (active)
same,tube area decrease,[5],22.4% (inactive)
same,GLP1 secretion stimulation,[6],2.9% (inactive)
same,inhibition of viability,[7],124% (active)
same,viability decrease (inhibition),[8],91.1% (active)
same,viability decrease (inhibition),[9],101% (active)
same,red/green cell ratio (normalised),[10],0.94 (inactive)
same,normalised cell number,[10]; [15],1.17
same,normalised cell number,[10]; [16],1.1
same,fold change,[11]; [17],0.799 (inactive) and 0.929 (inactive) and 0.946 (inactive)
same,fold change,[11]; [18],1.72 and 0.693 and 2.86
same,cell count,[11]; [19],4490 and 6730 and 8460
same,cell count,[11]; [20],5620 and 7240 and 8940
same,z-score,[12]; [21],-0.541 (inactive) and 0.954 (inactive)
same,z-score,[12]; [22],1.41 and -0.174
same,remaining NAD,[13],10 nM (inactive)
